Test results as given in PubChem BioAssay (Tox21).
Records with an inconclusive call do not appear. Calls of active or inactive are those of the source. Unless noted, calls follow the shape of the dose curve; as a rule, active = well fitted curve in the direction sought with a large enough effect in the repeat runs; inconclusive = weak or mixed curves; inactive = no such curve, though single readings can be large; an effect the other way counts as inactive or inconclusive.

What was measured:
[1] = A CellTox Green Cytotoxicity Assay to monitor cytotoxicity in HEK293 cells - 16 hour (AID 1224888); also: nearly all actives have a fitted effect of over 35% in size
Method in brief: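 Fluorescence intensity, read at 0, 8, 16, 24, 32 and 40 h of compound treatment, reflected dye binding to DNA of dead HEK293 cells; compounds (23 nL, DMSO) were added 5 h after plating cells with reagent.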

[2] = qHTS RealTime-Glo MT Cell Viability Assay in HepG2 cells - 0 hour (AID 1224889); also: nearly all actives have a fitted effect of over 50% in size
Method in brief: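 Luminescence read-out: viable HepG2 cells reduce a prosubstrate to a NanoLuc substrate, giving a signal proportional to live cell number. Reads taken at 0, 8, 16, 24, 32 and 40 h of compound exposure at 37 C.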

[3] = A CellTox Green Cytotoxicity Assay to monitor cytotoxicity in HepG2 cells - 8 hour (AID 1224890); also: nearly all actives have a fitted effect of over 45% in size; also: potency is read from the fitted curve at half-maximal effect
Method in brief: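 Using 1536-well format, dye-containing HepG2 suspension was seeded, allowed 5 h at 37 C/5% CO2, dosed by pintool with compounds, positive and negative controls, and imaged for fluorescence across 40 h.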

[4] = qHTS assay to identify small molecule antagonists of the estrogen receptor alpha (ER-alpha) signaling pathway using the BG1 cell line in the presence of 0.1 nM 17-beta-estradiol - cell viability counter screen (AID 1259241); also: nearly all actives have a fitted effect of over 40% in size
Method in brief: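 CellTiter-Fluor read (30 min, 37C) on ER-alpha/ERE-luc VM7Luc4E2 cells; 22 hr compound treatment; agonist 0.1 nM E2 final; same-well multiplex.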

[5] = qHTS assay to identify small molecule antagonists of the androgen receptor (AR) signaling pathway using the MDA cell line in the presence of 0.5 nM R1881 - cell viability counter screen (AID 1259242); also: nearly all actives have a fitted effect of over 45% in size
Method in brief: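 Viability of MDA-kb2 cells was multiplexed with the luciferase AR readout; after 16 hr with compounds and R1881 at 0.5 nM final, CellTiter-Fluor fluorescence was recorded.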

[6] = qHTS assay to identify small molecule HDAC inhibitors (AID 1259364);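 also: wild-type HCT-116 cells with endogenous class I/II HDAC activity; top concentration of the series differs between compounds; nearly all actives have a fitted effect of over 45% in size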
Method in brief: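 Read-out: luminescence of HDAC-Glo I/II reagent, 30 min RT, reflecting class I/II deacetylase activity in whole HCT-116 cells pre-exposed 2 h to DMSO-dissolved compounds.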

[7] = qHTS assay to identify small molecule HDAC inhibitors - cell viability counter screen (AID 1259365); also: series mostly up to about 92 µM; nearly all actives have a fitted effect of over 50% in size
Method in brief: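 To flag cytotoxic hits, 1,500 wild-type HCT-116 cells per well, plated the day before, receive test compounds for 2hr at 37 C before CellTiter-Glo reagent and a luminescence read.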

[8] = target: Androgen receptor (Homo sapiens) (UniProt P10275); test: qHTS assay to identify small molecule antagonists of the androgen receptor (AR) signaling pathway using the MDA cell line in the presence of 0.5 nM R1881 (AID 1259243); also: nearly all actives have a fitted effect of over 50% in size
Chain of Androgen receptor (Homo sapiens) (P10275 whole entry, looked up): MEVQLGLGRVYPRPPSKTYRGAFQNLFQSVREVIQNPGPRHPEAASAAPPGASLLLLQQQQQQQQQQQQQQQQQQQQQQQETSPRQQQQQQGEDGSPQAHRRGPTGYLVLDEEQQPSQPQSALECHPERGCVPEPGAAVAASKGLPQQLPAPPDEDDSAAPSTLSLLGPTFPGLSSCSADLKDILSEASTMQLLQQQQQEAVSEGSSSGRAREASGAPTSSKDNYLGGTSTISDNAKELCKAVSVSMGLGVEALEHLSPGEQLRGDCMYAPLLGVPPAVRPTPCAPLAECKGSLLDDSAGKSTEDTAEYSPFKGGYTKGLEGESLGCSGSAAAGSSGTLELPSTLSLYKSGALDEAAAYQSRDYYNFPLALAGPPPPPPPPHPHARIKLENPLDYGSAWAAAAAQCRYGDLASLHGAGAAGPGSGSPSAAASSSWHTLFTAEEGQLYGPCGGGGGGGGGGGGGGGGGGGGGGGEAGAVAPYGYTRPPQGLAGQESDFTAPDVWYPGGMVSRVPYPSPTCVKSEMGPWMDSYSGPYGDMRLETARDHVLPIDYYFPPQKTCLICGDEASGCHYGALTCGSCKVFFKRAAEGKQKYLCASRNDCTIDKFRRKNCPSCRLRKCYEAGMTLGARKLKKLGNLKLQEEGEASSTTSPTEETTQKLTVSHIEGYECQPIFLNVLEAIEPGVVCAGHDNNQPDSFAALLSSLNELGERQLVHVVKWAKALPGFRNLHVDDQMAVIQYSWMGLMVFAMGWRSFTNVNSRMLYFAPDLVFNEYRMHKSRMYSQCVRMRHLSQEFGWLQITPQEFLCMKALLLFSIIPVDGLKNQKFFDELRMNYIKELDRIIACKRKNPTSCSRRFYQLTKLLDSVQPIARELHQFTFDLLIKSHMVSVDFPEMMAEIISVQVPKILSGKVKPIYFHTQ
Method in brief: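 Reporter cells cultured without CO2 receive test chemicals, then 0.5 nM R1881 final; after 16 hr at 37C, ONE-Glo is added and light output recorded.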

[9] = target: Estrogen receptor (Homo sapiens) (UniProt P03372); test: qHTS assay to identify small molecule antagonists of the estrogen receptor alpha (ER-alpha) signaling pathway using the BG1 cell line in the presence of 0.1 nM 17-beta-estradiol (AID 1259244); also: nearly all actives have a fitted effect of over 50% in size
Chain of Estrogen receptor (Homo sapiens) (P03372 whole entry, looked up): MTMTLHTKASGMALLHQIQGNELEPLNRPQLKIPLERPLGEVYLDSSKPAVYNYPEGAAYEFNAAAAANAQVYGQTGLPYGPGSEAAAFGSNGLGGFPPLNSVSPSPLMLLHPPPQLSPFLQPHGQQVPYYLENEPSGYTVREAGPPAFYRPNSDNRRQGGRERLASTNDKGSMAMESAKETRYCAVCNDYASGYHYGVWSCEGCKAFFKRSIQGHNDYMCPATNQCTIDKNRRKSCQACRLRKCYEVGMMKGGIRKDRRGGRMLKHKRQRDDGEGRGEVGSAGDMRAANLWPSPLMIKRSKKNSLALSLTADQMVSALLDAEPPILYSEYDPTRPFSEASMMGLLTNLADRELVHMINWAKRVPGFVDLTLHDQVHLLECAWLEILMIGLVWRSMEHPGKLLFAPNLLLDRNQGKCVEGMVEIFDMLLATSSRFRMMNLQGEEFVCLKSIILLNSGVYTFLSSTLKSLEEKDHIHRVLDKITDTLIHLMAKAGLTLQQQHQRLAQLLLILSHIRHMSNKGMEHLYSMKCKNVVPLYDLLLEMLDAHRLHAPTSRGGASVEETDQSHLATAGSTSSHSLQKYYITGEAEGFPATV
Method in brief: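 Estradiol at 0.1 nM (final) stimulates the endogenous ER-alpha of VM7Luc4E2 cells carrying an ERE-driven luciferase; compounds are co-incubated 22 h at 37C and luciferase output quantified by luminescence.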

[10] = qHTS assay to identify small molecule phospholipidosis (PLD) inducers (AID 1259344; active = well fitted curve in the direction sought with a large enough effect; an effect the other way counts as inactive or inconclusive)
Method in brief: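 HepG2 cells, 900/well, treated with compound plus LipidTOX Red for 24 h at 37 C; amiodarone positive and DMSO negative controls. Fixed with paraformaldehyde/Hoechst, then high-content imaging scored LipidTOX pit count and integrated intensity per well and per cell.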
% is scaled to controls: 0 for no effect and ±100 for the full control effect.

CCCCCC(=O)CC
inactive: Potency [1] | Potency [2] | Potency [3] | outcome [4] | outcome [5] | Potency [6] | outcome [7]

O=c1c(O)c(O)c1=O
inactive: Potency [1] | Potency [2] | Potency [3] | outcome [4] | outcome [5] | Potency [6]

CC(CN1CC(=O)NC(=O)C1)N1CC(=O)NC(=O)C1 (stereo not drawn)
inactive: Potency [1] | Potency [2] | Potency [3] | outcome [4] | Potency [8] | outcome [9] | outcome [7]

COc1ccc2cc(CCC(C)=O)ccc2c1
inactive: Potency [1] | Potency [2] | Potency [3] | outcome [4] | outcome [5] | Potency [10] | outcome [7]

CCCCCCCCCCCCCCCC/C=C/C1CC(=O)OC1=O (stereo not drawn)
inactive: Potency [1] | Potency [2] | Potency [3] | outcome [4] | outcome [5] | Potency [6] | outcome [7]

COC(C)(C)CC(C)=O
inactive: Potency [1] | Potency [2] | Potency [3] | outcome [4] | Potency [8] | Potency [6] | outcome [7]

CC(=O)c1c(C)cc(C(C)(C)C)cc1C
active: Potency [3] 43.6 µM
inactive: Potency [1] | Potency [2] | outcome [4] | outcome [5] | Potency [6]

CC/C=C\CCOC(=O)c1ccccc1
inactive: Potency [1] | Potency [2] | Potency [3] | outcome [4] | Potency [8] | outcome [9] | outcome [7]

O=C(O)P(=O)(O)O
inactive: Potency [1] | Potency [2] | Potency [3] | outcome [4] | outcome [5] | Potency [10] | outcome [7]

CCCC[O][Al]([O]CCCC)[O]CCCC
inactive: Potency [1] | Potency [2] | Potency [3] | outcome [4] | outcome [5] | Potency [6] | outcome [7]

O=c1[nH]c(=O)c2cn[nH]c2[nH]1
inactive: Potency [1] | Potency [2] | Potency [3] | outcome [4] | outcome [5] | outcome [7]

NC(=O)CC[C@@H](N)C(=O)O
inactive: Potency [1] | Potency [2] | Potency [3] | outcome [4] | outcome [5] | Potency [10] | Potency [6] | outcome [7]

CCO/C=C1\N=C(c2ccccc2)OC1=O
inactive: Potency [1] | Potency [2] | Potency [3] | outcome [4] | outcome [5] | Potency [6]

O=C1CC2(CCCC2)CC(=O)N1CCNCC1COc2ccccc2O1 (stereo not drawn)
inactive: Potency [1] | Potency [2] | Potency [3] | outcome [4] | outcome [5] | Potency [10] | Potency [6] | outcome [7]

O=S(=O)(O)c1cc(I)c(O)c2ncccc12
inactive: Potency [1] | Potency [2] | Potency [3] | outcome [4] | outcome [5] | Potency [10] | Potency [6] | outcome [7]

O=C1Nc2ccccc2C1=O
inactive: Potency [1] | Potency [2] | Potency [3] | outcome [4] | outcome [5] | Potency [6] | outcome [7]

C[C@H]1COc2c(C3(N)CC3)c(F)cc3c(=O)c(C(=O)O)cn1c23
inactive: Potency [1] | Potency [2] | Potency [3] | outcome [4] | outcome [5] | Potency [10] | Potency [6] | outcome [7]

CCCCCCCCS(=O)(=O)O
inactive: Potency [1] | Potency [2] | Potency [3] | outcome [4] | outcome [5] | Potency [6] | outcome [7]

CC1(C)CC(N)CC(C)(C)N1
inactive: Potency [1] | Potency [2] | Potency [3] | outcome [4] | outcome [5] | outcome [7]

Cc1ccc2ccccc2n1
inactive: Potency [1] | Potency [2] | Potency [3] | outcome [4] | outcome [5] | Potency [6] | outcome [7]

Cc1cc(N)no1
inactive: Potency [1] | Potency [2] | Potency [3] | outcome [4] | outcome [5] | Potency [6] | outcome [7]

CC(=O)/C=C/C=C1/C2CCC(C2)C1(C)C (stereo not drawn)
inactive: Potency [1] | Potency [2] | Potency [3] | outcome [4] | Potency [8] | outcome [9] | Potency [6]

C[n+]1ccccc1/C=N/O
inactive: Potency [1] | Potency [2] | Potency [3] | outcome [4] | outcome [9] | Potency [10] | Potency [6]

C=CC(=O)CC
inactive: Potency [1] | Potency [2] | Potency [3] | outcome [4] | outcome [5] | Potency [6] | outcome [7]

CC(C)OCCO
inactive: Potency [1] | Potency [2] | Potency [3] | outcome [4] | outcome [5] | Potency [6] | outcome [7]

CCCCCCCCOCCC#N
inactive: Potency [1] | Potency [2] | Potency [3] | outcome [4] | outcome [5] | Potency [6] | outcome [7]

N=C(N)N1CCc2ccccc2C1
inactive: activity change [1] -13.7% [at 6.97 µM, hits give high values] | activity change, negative = cytotoxicity [2] -7.09% [at 6.97 µM] | cytotoxicity increase [3] -13.8% [at 6.97 µM] | activity change, negative = cytotoxicity [4] 9.23% [at 8.39 µM] | viability change, negative = cytotoxic [5] -5.28% [at 8.39 µM] | Potency [10] | activity change, negative = inhibition [6] 3.09% [at 8.39 µM]

COC(=O)c1cc(Cl)c(NC(C)=O)cc1OC
inactive: Potency [1] | Potency [2] | Potency [3] | outcome [4] | Potency [8] | Potency [6] | outcome [7]

CC12CCCC=C1C(=O)OC2=O (stereo not drawn)
inactive: Potency [1] | Potency [2] | Potency [3] | outcome [4] | Potency [8] | Potency [6] | outcome [7]

CCCOc1ccc(C(=O)OCCN(CC)CC)cc1N
inactive: Potency [1] | Potency [2] | Potency [3] | outcome [4] | outcome [5] | Potency [10] | Potency [6]

COc1cc(NS(=O)(=O)c2ccc(N)cc2)ncn1
inactive: Potency [1] | Potency [2] | Potency [3] | outcome [4] | outcome [5] | Potency [10] | Potency [6] | outcome [7]

C=C(C)C(=O)OCCOC1CC2CC1C1C=CCC21 (stereo not drawn)
inactive: Potency [1] | Potency [2] | Potency [3] | outcome [4] | outcome [5] | outcome [7]

CCCC(C)C(O)CC (stereo not drawn)
inactive: Potency [2] | Potency [3] | outcome [4] | outcome [5] | Potency [6]

COC(=O)/C=C(\C)CCC=C(C)C
inactive: Potency [2] | Potency [3] | outcome [4] | outcome [9] | Potency [6]
